Source: PubChem
ABCB6 inh 2: blocks the human ABCB6 transporter; Q9NP58; K562-ABCB6 porphyrin accumulation, flow cytometry, 1 h; stronger effect = lower value; fluorescence ratio to DMSO, % at 10 µM; 0.19% of 360,000 active; AID 602162;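 active = fluorescence ratio to DMSO below 75%, the collection mean minus 3 SD; inconclusive = too few cells collected in the well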;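 also: signal is porphyrin accumulated inside mitochondria; 100% equals median channel fluorescence of DMSO control wells; lower ratio means ABCB6 inhibition with less porphyrin fluorescence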
Myeloid diff 2: compounds promoting myeloid differentiation. ER-HoxA9 myeloid progenitors, lysozyme-GFP differentiation, flow cytometry. calls only at 10 µM. AID 624256. 1% of 360,000 active;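 active = normalized GFP-positive differentiation at or above the plate's own cutoff, the solvent-only control mean plus 3 SD; inconclusive = no clear call, values can overlap the other calls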;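 also: cells exposed to compound for four days before flow analysis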
Glyco luc inh: N-linked glycosylation inhibition | D54 ERlucT glycosylation luciferase reporter, 24 h; percent of 100 nM tunicamycin response | reporter increase, % at 12.5 µM | 0.23% of 360,000 active | AID 588692;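 active = mean luciferase reporter signal, scaled so untreated is 0 and the glycosylation-blocking control 100, at or above a set limit in every replicate; inconclusive = mean reaches the limit but not every replicate does; inactive = mean below the limit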;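 also: luciferase carries N-glycosylation sites so blocking glycosylation raises the light; 0% = median of neutral control wells and 100% = median of 100 nM tunicamycin wells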
RAD54 branch: blocks human RAD54 Holliday junction branch migration; Q92698; FAM/BHQ fluorescence; inhibition, % at 10.4 µM; 0.14% of 360,000 active; AID 602329;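 active = mean normalized replicate activity at least 40 and at least half of replicates scoring 40 or more; inconclusive = only one of the two criteria met; inactive = mean below 40 and under half of replicates reaching 40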;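 also: 0% = median of neutral control wells and 100% = median of positive control wells; inhibitors cause a drop in the FAM fluorescence signal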
Target sequence (Q92698 whole entry, looked up): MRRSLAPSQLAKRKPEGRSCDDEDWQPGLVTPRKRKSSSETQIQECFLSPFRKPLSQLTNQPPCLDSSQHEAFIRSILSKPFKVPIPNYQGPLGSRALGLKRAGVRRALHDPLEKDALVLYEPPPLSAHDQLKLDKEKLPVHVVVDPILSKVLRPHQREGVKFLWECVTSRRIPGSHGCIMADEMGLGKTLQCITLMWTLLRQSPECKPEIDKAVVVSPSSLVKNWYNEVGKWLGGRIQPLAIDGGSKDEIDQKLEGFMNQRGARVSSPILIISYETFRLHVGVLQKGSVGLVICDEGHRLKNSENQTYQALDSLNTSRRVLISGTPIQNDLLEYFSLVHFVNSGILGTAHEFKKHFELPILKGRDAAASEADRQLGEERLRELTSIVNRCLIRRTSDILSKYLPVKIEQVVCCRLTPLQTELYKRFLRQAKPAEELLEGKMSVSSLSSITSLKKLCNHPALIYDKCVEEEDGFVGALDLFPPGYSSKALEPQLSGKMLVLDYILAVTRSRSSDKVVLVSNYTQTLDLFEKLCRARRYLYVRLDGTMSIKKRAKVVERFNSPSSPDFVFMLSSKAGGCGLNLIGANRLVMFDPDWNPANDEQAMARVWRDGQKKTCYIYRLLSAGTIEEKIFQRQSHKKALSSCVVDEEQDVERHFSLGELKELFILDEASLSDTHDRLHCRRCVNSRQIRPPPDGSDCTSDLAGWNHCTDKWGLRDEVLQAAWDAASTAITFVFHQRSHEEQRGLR
Vif inh: HIV Vif inhibition; HEK293T cells, Vif self-association by quenched fluorescence, imaging, 24 h; inhibition, % at 7.49 µM; 0.35% of 340,000 active; AID 602346; in the data active = inhibition above about 50%, passing the limit was not always enough; inconclusive = no clear call, values can overlap the other calls; inactive = below about 31%
Myeloid diff: myeloid differentiation induction; ER-HoxA9 myeloid progenitors, GFP/Mac1 double-positive flow; calls only; shares compounds with Myeloid diff 2; 2% of 2,300 active;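 active = share of green or green-and-red cells above 9 and 9% in run 1 or 4 and 3% in run 2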
GFP autofluor: compound fluorescence in myeloid differentiation counter-screen. shares compounds with Myeloid diff 2. ER-HoxA9 myeloid progenitors, no estrogen, GFP autofluorescence flow cytometry; vehicle wells 0%, positive control 100%. fluorescence response, % (concentration not given with the values). 7.4% of 2,300 active. AID 651707;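 active = over 5% cells positive for green fluorescent reporter, or over 2% positive for both it and APC stain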;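 also: range taken on the double positive population between DMSO and positive control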
* hit, by the source's call; i = inactive; ? = inconclusive; / = no result shown; + = active, no number. Sampled rows, rich in hits. Any-hit rate of the full collection: about 1.6%.

SMILES | ABCB6 inh 2 | Myeloid diff 2 | Glyco luc inh | RAD54 branch | Vif inh | Myeloid diff | GFP autofluor
COc1ccc(NC(=O)C2CCN(S(=O)(=O)c3cccs3)CC2)cc1OC | 89 | i | -2 | 10 | 17 | / | /
COc1ccc(NC(=O)c2ccc([N+](=O)[O-])o2)cc1 | 101 | + | 31* | 5 | 15 | i | 0
NC(=O)C1CCN(C(=O)c2ccco2)CC1 | 98 | i | 0 | 1 | -2 | i | 0
O=C(NCc1ccc(F)cc1)[C@@H]1[C@@H](CO)[C@@H]2Cn3c(cccc3=O)[C@@H]2N1C(=O)C1CC1 | / | / | / | 3 | / | / | /
C[C@H](O)C#Cc1cnc2c(c1)C(=O)N([C@H](C)CO)C[C@H](C)[C@@H](CN(C)CC1CCCCC1)O2 | / | / | / | 17 | / | / | /
COc1cc(-c2c(CCO)sc3ccccc23)cc(OC)c1OC | 99 | + | / | / | / | i | 2
C[C@@H]1CN([C@H](C)CO)S(=O)(=O)c2ccc(C#CC3CC3)cc2O[C@H]1CN(C)C(=O)C1CCC1 | / | / | / | -1 | / | / | /
COc1cccc(C(=O)NNC(=O)c2ccccc2)c1 | 99 | i | -2 | -14 | -4 | / | /
COCC(=O)N(C)C[C@H]1Oc2ncc(-c3ccccc3C)cc2C(=O)N([C@H](C)CO)C[C@@H]1C | / | / | / | -1 | / | / | /
COc1ccc(NC(=O)N(C)C[C@@H]2Oc3ccc(NS(=O)(=O)c4ccc(Cl)cc4)cc3C(=O)N([C@@H](C)CO)C[C@@H]2C)cc1 | / | / | / | 4 | / | / | /
O=C(NCC[C@H]1CC[C@H](NC(=O)C2CCC2)[C@@H](CO)O1)c1cc(Cl)cc(Cl)c1 | / | / | / | -10 | / | / | /
O=C(c1cc(-c2ccccc2Cl)nc2ccccc12)N1CCN(c2ccccn2)CC1 | 95 | i | -8 | -9 | 13 | i | 4
COc1ccc(Cl)cc1NC(=O)CC(=O)Nc1cc(Cl)ccc1OC | 98 | i | -1 | 5 | -4 | / | /
O=C(Nc1ccc(F)cc1)N1C[C@H]2[C@@H](c3ccccc31)[C@H](CO)N2C(=O)c1ccccc1F | / | / | / | 6 | / | / | /
O=C(CN1C(=O)NC2(CCCCC2)C1=O)Nc1ccccc1Cl | 104 | i | 2 | / | 11 | i | 0
CCOc1ccccc1N(CC(=O)NC1CCCCC1)S(=O)(=O)c1ccc(C)cc1 | 104 | + | -5 | -1 | -30 | i | 0
CN(C)CC#Cc1cccc(-c2nc(C(=O)O)cc3c2[C@H](CCO)N(S(=O)C(C)(C)C)C3)c1 (stereo partly specified) | / | / | / | 3 | / | / | /
CCCC1=[N+](CC(=O)c2ccccc2)CCn2cccc21 | 99 | i | -1 | / | -1 | i | 3
Cc1ccc(O)c(N=Cc2sc3ccccc3c2Cl)c1 | 97 | i | -1 | 2 | -15 | / | /
Cc1cc(C(=O)CN2C(=O)C(=O)N(Cc3ccco3)C2=O)c(C)n1CCc1ccccc1 | 103 | i | 3 | -2 | 17 | / | /
CCOc1ncccc1C(=O)N1CCN(S(=O)(=O)c2ccc3ccccc3c2)CC1 | 100 | i | 1 | / | -10 | i | 0
CCN(CC)S(=O)(=O)c1ccc(N/N=C/c2ccc(O)cc2)nc1 | 88 | i | -2 | / | 6 | i | 0
O=C(OCc1ccccc1)N1CCC2CC1c1cc(Cl)ccc12 (stereo unspecified) | 93 | ? | 1 | -21 | -4 | i | 0
Cc1noc(C)c1NC(=O)N[C@@H]1C=C[C@@H](CC(=O)NCc2ccc(Cl)c(Cl)c2)O[C@H]1CO | / | / | / | 2 | / | / | /
COc1cccc(-c2c(NC(=O)c3ccco3)n(-c3ccc(C)cc3)nc(C)c2=O)c1 | 98 | + | 0 | 3 | -1 | i | 0
SMILES | ABCB6 inh 2 | Myeloid diff 2 | Glyco luc inh | RAD54 branch | Vif inh | Myeloid diff | GFP autofluor
NNc1nc2c(F)cc(F)cc2s1 | 99 | + | 2 | -2 | 2 | i | 0
O=C(Nc1ccc(Cl)cn1)c1ccc([N+](=O)[O-])o1 | 110 | + | 10 | / | 17 | i | 1
COc1ccc(S(=O)(=O)N2CCN(CCOc3ccccc3Cl)CC2)cc1OC | 95 | i | 0 | / | 3 | i | 0
Cc1c(C)c2c(OCC(=O)N[C@@H](Cc3ccccc3)C(=O)O)cc3c(c2oc1=O)CCC(C)(C)O3 | 92 | i | 1 | -9 | 18 | i | 0
O=S(=O)(Nc1nc2ccccc2nc1NCCO)c1cccc(Cl)c1 | 425 | i | -1 | 1 | -2 | i | 0
COC(=O)c1ccc(NC(=S)NC2CCCCC2C)cc1 (stereo unspecified) | 100 | + | 7 | / | 0 | i | 0
Cc1c(Cl)c([N+](=O)[O-])nn1Cc1ccc(C(=O)Nc2ccc(Cl)cn2)o1 | 96 | i | -1 | -8 | 6 | / | /
O=C(NCCN1CCOCC1)c1cc2sccc2n1Cc1ccc(F)cc1 | 98 | i | -2 | 2 | 0 | / | /
C[C@H]1CCCCO[C@H](CN(C)S(=O)(=O)c2cn(C)cn2)[C@@H](C)CN([C@@H](C)CO)C(=O)c2cc(NS(=O)(=O)c3ccc(Cl)cc3)ccc2O1 | / | / | / | -7 | / | / | /
COc1cc(/C=C2\COC/C(=C\c3cc(OC)c(OC)c(OC)c3)C2=O)cc(OC)c1OC | 96 | ? | -22 | / | -3 | / | /
CCCCSc1nnc(CCC)n1N | 95 | i | 2 | 4 | -18 | / | /
O=C1CC(C(=O)N2CCCc3ccccc32)CN1c1ccc(F)cc1 (stereo unspecified) | 172 | i | -5 | -8 | -9 | / | /
CCO[C@H]1OC(C(=O)O)=C[C@@H](c2ccccc2)[C@@H]1CCCO | 102 | i | -2 | 8 | -7 | i | 0
CN1C(=O)c2cc(NC(=O)C3CCOCC3)ccc2OC[C@H]2O[C@@H](CC(=O)NCc3ccc4c(c3)OCO4)CC[C@@H]21 | / | / | / | -2 | / | / | /
CCS(=O)(=O)Nc1ccc2c(c1)C(=O)N(C)C[C@H](OC)[C@@H](C)CN(C(C)=O)[C@H](C)CO2 | / | / | / | -1 | / | / | /
C[C@@H]1CN([C@H](C)CO)C(=O)Cc2cc(NC(=O)NC3CCCCC3)ccc2O[C@H]1CN(C)Cc1ccc(C(F)(F)F)cc1 | / | / | / | 11 | / | / | /
Cc1cccc(OCCOC(=O)c2c(-c3ccccc3)noc2C)c1 | 90 | + | 17 | 5 | -6 | i | 1
C[C@H](CO)N1C[C@H](C)[C@H](CN(C)C(=O)c2ccncc2)Oc2cc(/C=C/c3ccccc3)ccc2S1(=O)=O | / | / | / | 2 | / | / | /
COc1cc2c(cc1OC)C(C)N(CCc1ccc(Cl)cc1)CC2 (stereo unspecified) | 98 | i | 3 | -11 | -1 | / | /
